The results in this text go back to the supplement of paper PMC13380429.

For the experiment, the system named is Vero E6 infected with SARS-CoV-2. The experiment is described as follows: inhibition of SARS-CoV-2 cytopathic effect; higher = more antiviral protection, active = above 15. Particulars: 48 h. For orientation: Damage to the host cells serves as the signal in cytopathic effect assays.

Molecules are shown by their SMILES. Unmarked numbers belong to inactive results.

With `COc1cc(Nc2ncc3c(n2)-c2ccc(Cl)cc2C(c2c(F)cccc2OC)=NC3)ccc1C(=O)O` [alisertib], the “inhibition of SARS-CoV-2 cytopathic effect” value (“inhibition” below) is -2.11% (1 nM); 0.41% (8.33 nM); -2.08% (100 nM); 0.49% (833.33 nM); -5.87% (10000 nM).
For `Oc1ccc(OC2CCCCO2)cc1` (stereo not given) [deoxyarbutin], in that order: -1.9%, -1.93%, -0.6%, 0.9% and -0.71%.
For `CCCN(CCC)S(=O)(=O)c1ccc(C(=O)O)cc1` [probenecid], the “inhibition” value reads like this: (1 nM) -0.75%; (8.33 nM) -2.02%; (100 nM) -2.27%; (833.33 nM) -2.63%; (10000 nM) -2.19%.
Regarding `CCN(CC)C(=O)N1CCN(C)CC1` [diethylcarbamazine], the “inhibition” value (1 nM) was -4.87%; the “inhibition” value (8.33 nM) was -4.75%; the “inhibition” value (100 nM) was -2.46%; the “inhibition” value (833.33 nM) was 0.55%; the “inhibition” value (10000 nM) is -2.31%.
Turning to `CC(C)=CCC/C(C)=C/CNCCNC1C2CC3CC(C2)CC1C3` (stereo not given), the “inhibition” value (1 nM) was 0.6%; the “inhibition” value (8.33 nM) was 0.09%; the “inhibition” value (100 nM) is 1.62%; the “inhibition” value (833.33 nM) is 1.05%; the “inhibition” value (10000 nM) was 0.17%.
Regarding `[O-][n+]1ccccc1[S-].[O-][n+]1ccccc1[S-].[Zn+2]` [pyrithione-zinc], the “inhibition” value runs as follows: (1 nM) 1.44%; (8.33 nM) 0.32%; (100 nM) 1.01%; (833.33 nM) 29.9% (active); (10000 nM) -21.9%.
Turning to `O=C1c2c(O)cccc2Cc2cccc(O)c21` [anthralin], the “inhibition” value reads like this: (1 nM) -1.32%; (8.33 nM) -2.05%; (100 nM) 0.93%; (833.33 nM) -2.71%; (10000 nM) -1.19%.
As to `O=C1Nc2ccccc2C2(CCN(CCc3ccc(C(F)(F)F)cc3)CC2)O1`, the “inhibition” value is, setting by setting: (1 nM) -1.89%; (8.33 nM) -4.51%; (100 nM) -1.41%; (833.33 nM) -2.49%; (10000 nM) -3.73%.
